ChEMBL document CHEMBL4513216, “Probing the Open Global Health Chemical Diversity Library for Multistage-Active Starting Points for Next-Generation Antimalarials” (ACS Infect Dis, 2020)
Hit rate of the full screen: of about 69,000 compounds, about 8,600 (12%) showed an effect of 50% or more. Only a selection was taken, and strong results are over-represented in it overall.

What follows are compounds tested on Plasmodium berghei (assay: Screen against P. berghei liver stage (PbLuc), transformed with Luciferase, at 10uM). Conditions: tested at 10 uM.
Assay type: functional, HepG2

Structure (SMILES)	INHIBITION
CN(CC1(C)COC1)C(=O)c1cc(-c2ccn(C)n2)nc2ccccc12	18.2545%
Cc1ccc(CN2Cc3cnn(C)c3C(COCC3CC3)C2)o1 (centres undefined)	54.4%
COc1ccc([C@@H]2CN(Cc3ccncc3)C[C@H]2N(C)C)cc1	33%
CC(C)C(=O)N1CCN(CCOc2cccc(C#N)c2)CC1	39.2%
OCC1(O)CCCN(Cc2ccccc2OCCc2ccccc2)CC1 (centres undefined)	52.6%
N#Cc1cccnc1OC1CCN(S(=O)(=O)c2ccc(Br)cc2)CC1	50.4%
Cc1noc(C)c1CCC(=O)N1CCCN(Cc2cscn2)CC1	-5.51%
CCCOc1cc(CNC(=O)Nc2cccc(C(C)=O)c2)ccn1	16.6%
O=C([C@H]1C[C@H]2OCC[C@H]2N(Cc2ccoc2)C1)N1CCCCO1	88.2%
CCN(c1ccc(C(=O)NCc2ccnc(C)n2)cc1)C(C)C	0.433%
CCOCC1CN(C(=O)c2cnoc2C)Cc2cnn(C)c21 (centres undefined)	-11.2%
OCCN(Cc1ccccc1)Cc1nc(-c2ccc3c(c2)OCO3)no1	35.1%
O=C(NCCOc1ncc(Cl)cc1Cl)c1ccncc1	39.5%
Cc1cc(NC(=O)CN2CCCC2c2c(C)nn(C)c2Cl)on1 (centres undefined)	-27.9%
CC(=O)N1CC2(CCN(C(=O)c3ccoc3)C2)C1	27.6%
Cc1cccc(N2N=C(C(=O)NC(C)Cc3ccco3)CCC2=O)c1 (centres undefined)	32%
COc1ccc(CN2CC[C@H]3[C@H]2CCN3C(=O)c2cnn(C)c2)cc1	39.8%

Structure (SMILES)	INHIBITION
O=C(O)c1ccnc(-c2ccnc(N3CCCCCC3)n2)c1	4.41%
Cc1cc(C)n(CC2CN(Cc3noc(C)n3)CCO2)n1 (centres undefined)	5.7%
O=C(C[S+]([O-])Cc1cccc(Cl)c1)NC1CCCC1 (centres undefined)	15.2%
N[C@@H]1c2ccccc2C2(CCN(c3cc(C(F)(F)F)ccn3)CC2)[C@H]1O	58.8%
CN(C)CC(=O)N1CCC2(CC1)COCCN(c1ncccn1)C2	-13.2%
CC(CC(=O)N1CCCS1(=O)=O)c1ccccc1C(F)(F)F (centres undefined)	50.1%
CN1CC[C@H](c2nnc(Cc3c[nH]c4ccccc34)o2)C1	24.9%
CC(=O)N1CCN(C(=O)CCn2c(C)nc3ccccc3c2=O)CC1	8.665%
CC1CC(=O)c2cnc3nc(N4CCOCC4)[nH]c(=O)c3c2C1 (centres undefined)	22%
CCOc1cccc(CNC(=O)c2cnn(CC)c2C(F)(F)F)c1	-15.3%
Cc1nccn1-c1ncccc1NC(=O)CCOCC(C)C	4.66%
Cc1ccc(C2CSCCN2C(=O)c2ccnc(N(C)C)c2)o1 (centres undefined)	12.3%
Fc1cccc(CN2CCC[C@@H](Cn3nnc(-c4ccccn4)n3)C2)c1	40.1%
CC(C)CN1C[C@@H]2C(=O)N(C)C3(CCN(C(=O)C(C)C)CC3)[C@@H]2C1	-40.5%
Cc1ccc(C(NC(=O)Cc2nc3ncccn3n2)C2CC2)cc1 (centres undefined)	53.4%
COc1ncc(NCc2ccsc2)cc1C(N)=O	32.2%
Cn1ccnc1-c1nccn1C[C@@H]1CCCN2CCCC[C@H]12	12%
